Where “and” joins values, the source holds several entries; their conditions need not be identical. Equal values may be shown once. Results filed as inconclusive are left out. Calls of active or inactive are those of the source. The call rests on the fitted dose curve; in most records, active means well fitted curve in the direction sought with a large enough effect; inconclusive means small, poorly fitted or top-dose-only effect, or another doubt; inactive means no such curve, though single readings can be large; an effect the other way counts as inactive or inconclusive.
Legend:
[1] = molecular target: Cellular tumor antigen p53 (Homo sapiens) (UniProt P04637); assay: Primary qHTS for small molecule compounds that upregulate eGFP-tagged delta133p53alpha (in N-terminal) cells. (AID 2060322); settings: NCI-H358 eGFP-delta133p53alpha fluorescence, 24 h; activation: stronger effect = higher value; further: nearly all actives have a fitted effect of over 75% in size; further: potency means the concentration at half of the fitted maximal effect;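 on activation: cells pre-induced with doxycycline then dosed without doxycycline; series mostly up to about 56 µM; 0% = DMSO vehicle and 100% = reference activator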
Chain of Cellular tumor antigen p53 (Homo sapiens) (P04637 whole entry, looked up): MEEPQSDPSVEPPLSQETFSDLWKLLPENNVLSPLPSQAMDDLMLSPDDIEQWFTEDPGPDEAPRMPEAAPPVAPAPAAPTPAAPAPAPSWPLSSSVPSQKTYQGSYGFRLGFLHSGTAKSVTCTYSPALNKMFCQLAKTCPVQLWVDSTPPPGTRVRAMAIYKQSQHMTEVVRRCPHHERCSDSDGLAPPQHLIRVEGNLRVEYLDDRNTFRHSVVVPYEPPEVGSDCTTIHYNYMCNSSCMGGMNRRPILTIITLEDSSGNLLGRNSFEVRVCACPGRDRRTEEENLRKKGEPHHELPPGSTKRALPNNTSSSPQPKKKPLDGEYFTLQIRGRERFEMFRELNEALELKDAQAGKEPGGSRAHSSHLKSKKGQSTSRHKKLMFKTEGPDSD
In short: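 NCI-H358 cells pre-induced 24 h with 10 ng/ml doxycycline for eGFP-delta133p53alpha, plated dox-free and exposed 24 h at 37C to titrated compounds. Fixed, Hoechst-stained; gated GFP peak intensity by laser scanning cytometry, normalized to DMSO (0%) and 57.5 uM 5-azacytidine (100%).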

[2] = molecular target: Aldehyde dehydrogenase, mitochondrial (Homo sapiens) (UniProt P05091); assay: qHTS for Inhibitors of the Aldehyde Dehydrogenase Family (ALDH2) Primary screen (AID 2061308);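 further: plate controls were vehicle for no effect and reference inhibitor for full effect; nearly all actives have a fitted effect of over 55% in size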
[3] = molecular target: Retinaldehyde dehydrogenase 3 (Homo sapiens) (UniProt P47895); assay: qHTS for Inhibitors of the Aldehyde Dehydrogenase Family (ALDH1A3) Validation screen (AID 2061312); further: on the % scale 0 is the no-effect control and ±100 the full control effect; nearly all actives have a fitted effect of over 45% in size
[4] = molecular target: Retinaldehyde dehydrogenase 3 (Homo sapiens) (UniProt P47895); assay: qHTS for Inhibitors of the Aldehyde Dehydrogenase Family (ALDH1A3) Primary screen (AID 2061315);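 further: plate controls were DMSO vehicle for no effect and reference inhibitor for full effect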
[5] = BET inhibitor-based combinations targeting novel dependencies in MECOM-rearranged (r) AML: SET-2 cell line (AID 2202231); settings: SET-2 AML cells viability, CellTiter-Glo luminescence, 48 h; viability: stronger effect = lower value, concentration not given here; further: nearly all actives have a fitted effect of over 35% in size; further: potency means the concentration at half of the fitted maximal effect;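 on viability: plate controls were DMSO treated cells for no effect and wells without cells for full effect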
In short: (§1)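 500 cells/well; 11-pt dose curve; 48 h, standard incubator; CellTiter-Glo luminescence after 15 min RT; DMSO/empty-well normalization; AUC plus Z-AUC (mean-centered within each line).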

[6] = BET inhibitor-based combinations targeting novel dependencies in MECOM-rearranged (r) AML: OCI-AML3 cell line (AID 2202232); settings: Potency: OCI-AML3 viability; further: nearly all actives have a fitted effect of over 35% in size; further: potency means the concentration at half of the fitted maximal effect
In short: as §1

[7] = BET inhibitor-based combinations targeting novel dependencies in MECOM-rearranged (r) AML: MV-4-11 cell line (AID 2202233); further: nearly all actives have a fitted effect of over 45% in size; further: potency means the concentration at half of the fitted maximal effect
In short: (§2)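 Cells were plated at 500 per well and exposed to each drug across an 11-point dose range for 48 hr at standard incubator conditions. Viability was read by CellTiter-Glo luminescence, and activity was expressed as AUC and per-cell-line Z-transformed AUC.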

[8] = BET inhibitor-based combinations targeting novel dependencies in MECOM-rearranged (r) AML: HNT-34 cell line (AID 2202234); further: nearly all actives have a fitted effect of over 35% in size; further: potency means the concentration at half of the fitted maximal effect
In short: as §2

[9] = BET inhibitor-based combinations targeting novel dependencies in MECOM-rearranged (r) AML: AML-191 cell line (AID 2202236; further: nearly all actives have a fitted effect of over 35% in size; further: potency means the concentration at half of the fitted maximal effect)
In short: as §1

[10] = BET inhibitor-based combinations targeting novel dependencies in MECOM-rearranged (r) AML: AML-194 cell line (AID 2202237; further: nearly all actives have a fitted effect of over 40% in size; further: potency means the concentration at half of the fitted maximal effect)
In short: as §1

[11] = BET inhibitor-based combinations targeting novel dependencies in MECOM-rearranged (r) AML: UCSD-AML1 cell line (AID 2202235); further: nearly all actives have a fitted effect of over 40% in size; further: potency means the concentration at half of the fitted maximal effect
In short: as §2

C#CC[C@H](c1nc2cc(Cl)ccc2c(=O)n1Nc1ccccc1)N(CCCN)C(=O)c1cccc(Cl)c1F
inactive: Potency [2] | Potency [3] | Potency [4]
active: Potency [1] 4.78 µM | Potency [5] 10.5 µM | Potency [6] 0.59 µM | Potency [7] 1.05 µM | Potency [8] 0.372 µM | Potency [9] 3.32 µM

CNC1CCC(N(Cc2cccc(-c3ccncc3)c2)C(=O)c2sc3c(F)ccc(F)c3c2Cl)CC1 (configuration not stated)
active: Potency [5] 26.3 µM | Potency [6] 16.6 µM | Potency [7] 16.6 µM | Potency [8] 20.9 µM | Potency [9] 20.9 µM | Potency [10] 23.5 µM
inactive: activation [1] 21.5% | Potency [2] | Potency [3] | Potency [4]

Clc1cccc(-n2nnnc2NCc2ccccc2Oc2ccccn2)c1Cl
inactive: activation [1] -7.52% and 10.5% | Potency [2] | Potency [3] | Potency [4] | viability [5] 103% | Potency [6] | Potency [7] | Potency [8] | Potency [11] | Potency [9] | Potency [10]

CC(=O)c1cnc2ccc(-c3cc(Cl)c(O)c(Cl)c3)nc2c1NC1CCC(CN(C)C)CC1 (configuration not stated)
active: Potency [1] 153 nM and 195 nM | Potency [5] 0.0605 µM | Potency [6] 0.121 µM | Potency [7] 0.0171 µM | Potency [8] 0.0481 µM | Potency [11] 0.027 µM | Potency [9] 0.0481 µM | Potency [10] 0.0605 µM
inactive: activity change, negative = inhibition [2] 21.4% [at 11.2 µM] | activity change, negative = inhibition [3] 24.3% [at 20.1 µM] | activity change, negative = inhibition [4] 9.88% [at 11.2 µM]

COc1cc(CCc2cc(NC(=O)c3ccc(N4C[C@@H](C)N[C@@H](C)C4)cc3)n[nH]2)cc(OC)c1
inactive: activation [1] 1.33% and -3.34% | Potency [2] | Potency [3] | Potency [4]
active: Potency [5] 20.9 µM | Potency [6] 18.6 µM | Potency [7] 2.09 µM | Potency [8] 7.42 µM | Potency [11] 7.42 µM | Potency [9] 16.6 µM | Potency [10] 14.8 µM

CN(C)C1CCN(C(=O)c2ccc(NC(=O)Nc3ccc(-c4nc(N5CCOCC5)nc(N5CCOCC5)n4)cc3)cc2)CC1
active: Potency [5] 4.68 µM | Potency [6] 0.166 µM | Potency [7] 0.118 µM | Potency [8] 0.118 µM | Potency [11] 0.263 µM
inactive: activation [1] -0.955% | Potency [2] | Potency [3] | Potency [4]

O=C(COCC(=O)N1CCN(C(c2ccccc2)c2ccccc2)CC1)Nc1ccc(Cl)cc1C(=O)O
inactive: activation [1] -25.3% | Potency [2] | Potency [3] | Potency [4] | viability [5] 119% | Potency [6] | Potency [7] | Potency [8] | Potency [11] | Potency [9] | Potency [10]
